# Hits are enriched below; roughly 21% of the tested compounds scored in any of these assays.
# Shiga toxin inh: inhibitors of Shiga toxin in Vero cells; Vero cells, Shiga toxin protein synthesis inhibition reporter; inhibition, % at 38.7 µM; hit rate 9.2% among 290,000; AID 2315; in the data active means inhibition mostly above about 28%, no sharp cut-off; inactive means mostly below about 43%; further: 0% is about no effect
# CHX counter: counter-screen hit for Shiga toxin inhibitors, cycloheximide. cell reporter, cycloheximide protein synthesis inhibition counterscreen. max response, %. hit rate 12% among 300,000. AID 2314; in the data active means max response mostly above about 13%, no sharp cut-off; inactive means mostly below about 14%; further: read at 38.3 µM for the half of the compounds with a filed dose; 0% is about no effect
# Pf growth 96h: P. falciparum growth inhibition at 96 hours; Potency, µM (titrated, usually from 28.7 µM), inactives show top-dose activity change, negative = inhibition, hits mostly inhibitors; AID 504834; P. falciparum luciferase reporter growth, 96 h; hit rate 6.9% among 320,000; further: potency means the concentration at half of the fitted maximal effect; on the % scale 0 is the no-effect control and ±100 the full control effect
#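 96 h incubation, 37 C, 5% CO2, of luciferase-reporter P. falciparum-infected RBCs (2% hematocrit, 0.05% parasitemia final) with test compounds; endpoint luminescence.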
# NS1 inh: blocks influenza NS1 protein function; Potency, µM (top dose mostly 46.1 µM), without a hit: top-dose activity, positive = more growth; hit rate 0.4% among 270,000; AID 2326; calls by dose curve; further: potency means the concentration at half of the fitted maximal effect; actives are rising curves; nearly all actives have a fitted effect of over 50% in size
#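 Compounds were scored for reversing the slow growth caused by influenza A NS1 in S. cerevisiae, measured by optical density at 600 nm. Assay medium contained 2% galactose at pH 6.0; NS1-free yeast of the same strain were the positive control.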
# Pf growth 48h: inhibits P. falciparum growth in the first generation, 48 h | P. falciparum luciferase growth in erythrocytes, 48 h | Potency, µM (titrated, usually from 28.7 µM), for inactives: top-dose activity change, negative = inhibition, most hits filed as inhibitors | hit rate 5.9% among 310,000; further: potency means the concentration at half of the fitted maximal effect; on the % scale 0 is the no-effect control and ±100 the full control effect
#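 In quantitative HTS format, infected erythrocytes bearing luciferase-reporter parasites were treated for a single generation at 37 C. Luminescence after adding detection reagent served as the growth measure.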
# Sm TGR block: blocks Schistosoma mansoni thioredoxin glutathione reductase. Potency, µM (series often up to 114 µM), inactives show at the top dose activity change, negative = inhibition, hits mostly inhibitors. purified TGR, DTNB reduction, TNB absorbance 405 nm. Q962Y6. AID 485364. hit rate 3% among 360,000; further: potency means the concentration at half of the fitted maximal effect; on the % scale 0 is the no-effect control and ±100 the full control effect; nearly all actives have a fitted effect of over 60% in size
#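 TGR 20 nM + NADPH 100 uM (dispensed conc.), cpd preinc 15 min RT; start with NADPH (500 uM addition) then DTNB (15 mM addition). Kinetic TNB absorbance, 405 nm filter. Four-parameter Hill fit across titration.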
# * marks the source's active call; other numbers are inactive results; u = inconclusive; x = no result given; [ ] = dose if it differs, or a comment. Unless noted, the call rests on the fitted dose curve; in most records, active means well fitted curve in the direction sought with a large enough effect; inconclusive means small, poorly fitted or top-dose-only effect, or another doubt; inactive means no such curve, though single readings can be large; an effect the other way counts as inactive or inconclusive.
SMILES,Shiga toxin inh,CHX counter,Pf growth 96h,NS1 inh,Pf growth 48h,Sm TGR block
CCN(CC)S(=O)(=O)c1ccc2oc(Nc3ccc(OC)cc3OC)nc2c1,17,-2,10µM*,7%,u,-18%
CCOc1ccc(NC(=O)C2CC(=O)N(CCc3ccc(OC)c(OC)c3)C2)cc1OCC (stereo not drawn),x,x,u,x,u,-14%
Cn1c(SCc2cccc(F)c2)nnc1-c1cnccn1,64*,29*,0%,-4%,19%,-2%
N#CC(C#N)=Cc1ccc(N2CCOCC2)cc1,-7,-1,6%,-39%,-11%,3.2µM*
CCOC(=O)/C=C/C(=O)Nc1ccc(S(=O)(=O)Nc2c(C)cc(C)cc2C)cc1,-9,2,41%,7%,8%,-9%
O=C(COC(=O)c1ccc2ncsc2c1)Nc1cccc(Cl)c1,x,x,10%,x,58%,1%
O=C(COc1ccc(C(=S)N2CCCC2)cc1)Nc1ccc(F)cc1,23,8,10µM*,-11%,-22%,9%
CC(C)Cc1nnc(NC(=O)Nc2ccccc2)s1,57*,46*,-12%,-7%,74%,-7%[57.1 µM]
COc1cc2c(cc1OC)C(C(=O)Nc1ccc3c(c1)OCCO3)C(c1cccnc1)N(C)C2=O (stereo not drawn),-11,-3,u,-3%,7.4µM*,3%
O=C(/C=C/c1cccs1)NC1CCS(=O)(=O)C1 (stereo not drawn),-10,-2,27%,2%,18%,0%
O=C1CN(C(=O)COc2ccc(Cl)cc2)C(c2ccc(F)cc2)c2cc(Cl)ccc2N1 (stereo not drawn),x,x,x,x,x,2%
O=C(c1cc2cc(Br)ccc2o1)N1CCCC1,61*,39*,-27%,-33%,-61%,2%
Cc1cc(C)cc(NC(=O)Cn2nnc(-c3ccccc3F)n2)c1,x,x,x,x,x,7%
COc1ccc(C(=O)c2nc3ccccc3n2C(C)C)cc1,-4,-3,35%,-3%,-12%,32µM*
CSc1cccc(NC(=O)CCc2ccccc2)c1,50*,18*,27%,x,10%,3%
CCS(=O)(=O)c1nc(S(=O)(=O)c2ccc(C)cc2)c(NCCCOC)s1,x,x,x,x,x,2%
Cc1cccc(CSCc2ccc(C(=O)NC(C)C)o2)c1,22,10,3.7µM*,-9%,2%[0.00184 µM],u
Cc1nc2ccccc2c(=O)n1/N=C/c1ccccc1O,88*,37*,17%,-10%,29%,3%
COC(=O)c1c(NC(=O)/C(C#N)=C/c2ccc(OC)cc2)sc2c1C(C(=O)OC)CC2 (stereo not drawn),x,x,x,x,x,-19%
Nc1c(C(=O)NCc2ccco2)c2nc3ccccc3nc2n1Cc1ccc(F)cc1,7,5,u,16%,1.9µM*,11µM*
COc1cc(Br)cc(C2C3=C(CCCC3=O)N(c3ccc(F)cc3)C3=C2C(=O)CCC3)c1O,-13,1,u,4%,5.2µM*,3%
Cc1ccc(C(=O)N2CCn3c(C)ccc3C2C)cc1 (stereo not drawn),20,14,14%,x,u,22µM*
CC(=O)NC1=C(NC2CCS(=O)(=O)C2)C(=O)c2ccccc2C1=O (stereo not drawn),-32,7,u,-37%,10µM*,0.71µM*
C/C(=N\NC(=O)c1ccc(O)cc1)c1ccc2c(c1)OCCO2,x,x,u,x,-11%,-16%
Cc1ccc(NC(=O)Nc2nnc(Cc3ccc([N+](=O)[O-])cc3)s2)cc1,77*,50*,u,-1%,-1%,1%
SMILES,Shiga toxin inh,CHX counter,Pf growth 96h,NS1 inh,Pf growth 48h,Sm TGR block
CC[N+](CC)(CC)CC[C@](O)(c1ccccc1)C1CCCCC1,x,x,5.7µM*,x,6.4µM*,x
Cc1cc(C)nc(-n2nc(C)c3c2NC(=O)CC3c2cc(F)ccc2F)n1 (stereo not drawn),x,x,x,x,x,1%
CC(NCc1ccccc1Cl)C(O)c1ccccc1 (stereo not drawn),19,20,7.4µM*,-8%,9.3µM*,-4%
COc1cc(C(=O)Nc2cccc3cccnc23)cc(OC)c1OC,-9,4,u,-50%,u,0%
CC(=O)c1cccc(NC(=O)c2csc(-n3nc(C)cc3C(F)(F)F)n2)c1,-14,-5,u,20%,u,-13%
Cc1nn2c(=O)cc(COC(=O)c3ccco3)nc2s1,x,x,x,x,x,-1%
COc1ccc(OC)c(NC(=O)c2cc(-c3c(C)cc(C)cc3O)n[nH]2)c1,36,8,-19%,4%,u,34%
COc1ccc2cc(C(=O)NCC(=O)O)sc(=O)c2c1OC,-1,-2,47%,15%,4%,0%
COc1ccc(OC)c(C2C3CN(C(C)C)CC=C3C(C#N)=C(N)C2(C#N)C#N)c1 (stereo not drawn),-13,-1,u,-2%,u,u
O=C(COc1ccc(Br)cc1Br)NC(=S)N1CCCc2ccccc21,54,48*,x,10%,u,-7%
Cc1ccc(NC(=O)c2ccccc2)cc1C,x,x,29%,x,u,2%
COc1ccc(Cl)cc1NC(=O)CSc1nc2c([nH]c3ccccc32)c(=O)n1-c1ccccc1,x,x,x,x,x,-10%
CC1(C)CCC(=O)N[C@H]1CC(=O)C[C@H]1NC(=O)CCC1(C)C,x,x,x,0%,x,x
COC(=O)C1=C(c2cccc(OCc3ccccc3)c2)C[C@@H]2CC[C@H]1N2C(=O)NCc1ccccc1C(F)(F)F,x,x,u,x,4.1µM*,-1%
Cc1ccc(SCCC(=O)OC(C)C(=O)Nc2ccccc2)cc1 (stereo not drawn),x,x,20%,x,6%,7%
Cc1cc(C)c(C#N)c(SCC(=O)c2ccccc2)n1,-6,9,4.7µM*,-5%,-11%,0%
COc1ccc(CNC(=O)C2CCN(S(=O)(=O)c3cccc(-c4noc(C)n4)c3)CC2)cc1,x,x,x,x,x,2%
CCOC(=O)c1cc(-c2ccccc2C)nn1CC1CC(c2ccc(OC)cc2)=NO1 (stereo not drawn),x,x,u,x,-18%,-10%
Cc1ccc(NC(=S)c2ccc3ccccc3n2)c(C)c1,85*,30*,75%,0%,103%,6%
